# Reference: paper PMC12820563, “FoxP3 forms a head-to-head dimer in vivo and stabilizes its multimerization on adjacent microsatellites”
# The full ranking holds about 16,000 sequences; the median of “rpm ratio (pull-down/input)” is about 0.94, and the highest 2% start at about 1.7. Shown is part of a subset that was picked to be rich in the highest values.
# Target: T1, MBP-FoxP1dN (Mus musculus, UniProt P58462 326-579)
# T1 sequence: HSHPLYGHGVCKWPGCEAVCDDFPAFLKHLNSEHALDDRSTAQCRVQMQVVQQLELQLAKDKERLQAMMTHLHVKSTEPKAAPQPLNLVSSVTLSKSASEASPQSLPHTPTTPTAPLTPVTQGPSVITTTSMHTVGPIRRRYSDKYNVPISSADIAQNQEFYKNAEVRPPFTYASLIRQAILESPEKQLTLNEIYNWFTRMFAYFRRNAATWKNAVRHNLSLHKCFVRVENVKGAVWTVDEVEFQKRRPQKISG
# Assay: PD-seq (MBP pull-down with sequencing); 20 mM Tris-HCl pH 7.5, 100 mM NaCl, 1.5 mM MgCl2, 0.4 uM protein, 0.1 uM dsDNA library, 30 min, room temperature, amylose pull-down; high values mean tight binding
# Details: protein: recombinant; tags: His6-MBP; chain copies: 2; dsDNA, one strand shown
# Method in brief: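 In Tris pH 7.5 buffer with NaCl and MgCl2, 0.4 µM His6-MBP-tagged mouse FoxP3 or FoxP1 fragment lacking the N-terminus, from E. coli, met 0.1 µM Klenow-filled double-stranded degenerate DNA library for 30 min at room temperature. Three washes on amylose resin followed capture of the complexes, then proteinase K release of DNA, PCR barcoding and Illumina sequencing. Binding is taken as pooled-replicate reads-per-million enrichment of pull-down relative to input.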
row,Sequence,binding signal
1,GATGATTGTTCTCCCAGCTGATGAATTCTTGTTATCGAGTAAACAAATTTTCCTAATCTTTCTGTTCAAGCGCCATCTAC,2.09 RPM ratio (pull-down/input)
2,GATGATTGTTCTCCCAGCTGATGAATTGATGTGTTCGAGTAAACAAATTTTCCTAATCTTTCTGTTCAAGCGCCATCTAC,1.5 RPM ratio (pull-down/input)
3,GATGATTGTTCTCCCAGCTGATGAATTATTGGCTTCGAGTAAACAAATTTTCCTAATCTTTCTGTTCAAGCGCCATCTAC,1.1 RPM ratio (pull-down/input)
4,GATGATTGTTCTCCCAGCTGATGAATTAGTAGTGTCGAGTAAACAAATTTTCCTAATCTTTCTGTTCAAGCGCCATCTAC,1 RPM ratio (pull-down/input)
5,GATGATTGTTCTCCCAGCTGATGAATTAGCCGTATCGAGTAAACAAATTTTCCTAATCTTTCTGTTCAAGCGCCATCTAC,0.934 RPM ratio (pull-down/input)
6,GATGATTGTTCTCCCAGCTGATGAATTCGCGTATTCGAGTAAACAAATTTTCCTAATCTTTCTGTTCAAGCGCCATCTAC,0.979 RPM ratio (pull-down/input)
7,GATGATTGTTCTCCCAGCTGATGAATTGTGAAGCTCGAGTAAACAAATTTTCCTAATCTTTCTGTTCAAGCGCCATCTAC,0.905 RPM ratio (pull-down/input)
8,GATGATTGTTCTCCCAGCTGATGAATTCATGTTGTCGAGTAAACAAATTTTCCTAATCTTTCTGTTCAAGCGCCATCTAC,2.26 RPM ratio (pull-down/input)
9,GATGATTGTTCTCCCAGCTGATGAATTACAGTACTCGAGTAAACAAATTTTCCTAATCTTTCTGTTCAAGCGCCATCTAC,1.06 RPM ratio (pull-down/input)
10,GATGATTGTTCTCCCAGCTGATGAATTATTTTGGTCGAGTAAACAAATTTTCCTAATCTTTCTGTTCAAGCGCCATCTAC,1.35 RPM ratio (pull-down/input)
11,GATGATTGTTCTCCCAGCTGATGAATTGAACTAATCGAGTAAACAAATTTTCCTAATCTTTCTGTTCAAGCGCCATCTAC,0.992 RPM ratio (pull-down/input)
12,GATGATTGTTCTCCCAGCTGATGAATTAAAAGTCTCGAGTAAACAAATTTTCCTAATCTTTCTGTTCAAGCGCCATCTAC,0.816 RPM ratio (pull-down/input)
13,GATGATTGTTCTCCCAGCTGATGAATTGTATATTTCGAGTAAACAAATTTTCCTAATCTTTCTGTTCAAGCGCCATCTAC,1.52 RPM ratio (pull-down/input)
14,GATGATTGTTCTCCCAGCTGATGAATTATATATATCGAGTAAACAAATTTTCCTAATCTTTCTGTTCAAGCGCCATCTAC,1.16 RPM ratio (pull-down/input)
15,GATGATTGTTCTCCCAGCTGATGAATTGTATTAATCGAGTAAACAAATTTTCCTAATCTTTCTGTTCAAGCGCCATCTAC,1.24 RPM ratio (pull-down/input)
16,GATGATTGTTCTCCCAGCTGATGAATTTGTTTAGTCGAGTAAACAAATTTTCCTAATCTTTCTGTTCAAGCGCCATCTAC,2.24 RPM ratio (pull-down/input)
17,GATGATTGTTCTCCCAGCTGATGAATTGGGGCAATCGAGTAAACAAATTTTCCTAATCTTTCTGTTCAAGCGCCATCTAC,1.01 RPM ratio (pull-down/input)
18,GATGATTGTTCTCCCAGCTGATGAATTTTGACAATCGAGTAAACAAATTTTCCTAATCTTTCTGTTCAAGCGCCATCTAC,1.26 RPM ratio (pull-down/input)
19,GATGATTGTTCTCCCAGCTGATGAATTCTTTTTATCGAGTAAACAAATTTTCCTAATCTTTCTGTTCAAGCGCCATCTAC,1 RPM ratio (pull-down/input)
20,GATGATTGTTCTCCCAGCTGATGAATTGTGGTTATCGAGTAAACAAATTTTCCTAATCTTTCTGTTCAAGCGCCATCTAC,1.27 RPM ratio (pull-down/input)

row,Sequence,binding signal
1,GATGATTGTTCTCCCAGCTGATGAATTCTCGCGCTCGAGTAAACAAATTTTCCTAATCTTTCTGTTCAAGCGCCATCTAC,0.835 RPM ratio (pull-down/input)
2,GATGATTGTTCTCCCAGCTGATGAATTGTGTTAATCGAGTAAACAAATTTTCCTAATCTTTCTGTTCAAGCGCCATCTAC,1.27 RPM ratio (pull-down/input)
3,GATGATTGTTCTCCCAGCTGATGAATTACGGGCATCGAGTAAACAAATTTTCCTAATCTTTCTGTTCAAGCGCCATCTAC,1.11 RPM ratio (pull-down/input)
4,GATGATTGTTCTCCCAGCTGATGAATTAGTTGCATCGAGTAAACAAATTTTCCTAATCTTTCTGTTCAAGCGCCATCTAC,1.65 RPM ratio (pull-down/input)
5,GATGATTGTTCTCCCAGCTGATGAATTGCTATGCTCGAGTAAACAAATTTTCCTAATCTTTCTGTTCAAGCGCCATCTAC,1.01 RPM ratio (pull-down/input)
6,GATGATTGTTCTCCCAGCTGATGAATTGACATCCTCGAGTAAACAAATTTTCCTAATCTTTCTGTTCAAGCGCCATCTAC,1.19 RPM ratio (pull-down/input)
7,GATGATTGTTCTCCCAGCTGATGAATTTTGTTAGTCGAGTAAACAAATTTTCCTAATCTTTCTGTTCAAGCGCCATCTAC,1.82 RPM ratio (pull-down/input)
8,GATGATTGTTCTCCCAGCTGATGAATTATGAGATTCGAGTAAACAAATTTTCCTAATCTTTCTGTTCAAGCGCCATCTAC,0.995 RPM ratio (pull-down/input)
9,GATGATTGTTCTCCCAGCTGATGAATTGATGCAATCGAGTAAACAAATTTTCCTAATCTTTCTGTTCAAGCGCCATCTAC,1.96 RPM ratio (pull-down/input)
10,GATGATTGTTCTCCCAGCTGATGAATTCCTGTTATCGAGTAAACAAATTTTCCTAATCTTTCTGTTCAAGCGCCATCTAC,1.65 RPM ratio (pull-down/input)
11,GATGATTGTTCTCCCAGCTGATGAATTGTAAATATCGAGTAAACAAATTTTCCTAATCTTTCTGTTCAAGCGCCATCTAC,2.72 RPM ratio (pull-down/input)
12,GATGATTGTTCTCCCAGCTGATGAATTAAGATGATCGAGTAAACAAATTTTCCTAATCTTTCTGTTCAAGCGCCATCTAC,0.992 RPM ratio (pull-down/input)
13,GATGATTGTTCTCCCAGCTGATGAATTGTATGTATCGAGTAAACAAATTTTCCTAATCTTTCTGTTCAAGCGCCATCTAC,1.67 RPM ratio (pull-down/input)
14,GATGATTGTTCTCCCAGCTGATGAATTACACGCGTCGAGTAAACAAATTTTCCTAATCTTTCTGTTCAAGCGCCATCTAC,1.18 RPM ratio (pull-down/input)
15,GATGATTGTTCTCCCAGCTGATGAATTTCTGTGCTCGAGTAAACAAATTTTCCTAATCTTTCTGTTCAAGCGCCATCTAC,0.877 RPM ratio (pull-down/input)
16,GATGATTGTTCTCCCAGCTGATGAATTCCTATTGTCGAGTAAACAAATTTTCCTAATCTTTCTGTTCAAGCGCCATCTAC,2.02 RPM ratio (pull-down/input)
17,GATGATTGTTCTCCCAGCTGATGAATTCAAGATATCGAGTAAACAAATTTTCCTAATCTTTCTGTTCAAGCGCCATCTAC,0.908 RPM ratio (pull-down/input)
18,GATGATTGTTCTCCCAGCTGATGAATTGCCCCCATCGAGTAAACAAATTTTCCTAATCTTTCTGTTCAAGCGCCATCTAC,0.972 RPM ratio (pull-down/input)
19,GATGATTGTTCTCCCAGCTGATGAATTGATTATGTCGAGTAAACAAATTTTCCTAATCTTTCTGTTCAAGCGCCATCTAC,1.31 RPM ratio (pull-down/input)
20,GATGATTGTTCTCCCAGCTGATGAATTGTTTTACTCGAGTAAACAAATTTTCCTAATCTTTCTGTTCAAGCGCCATCTAC,1.42 RPM ratio (pull-down/input)
